# The campaign covered roughly 54,000 sequences. About 2,800 (5.2%) were called active. Rule as the data show it: active = GI50 up to about 1.1 µM and inactive = higher. Only a sample is shown. Measured potencies and affinities stand elsewhere.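 Method: 48-hour compound exposure of cells in 96-well plates, five concentrations, linear interpolation of endpoints. GI50: concentration for 50% inhibition of growth.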
# Tested on: NCI-H226
# Assay: NCI tumour cell line growth inhibition, 48 h
row,Substance,GI50
1,"cis-Bis[[(trimethylsilyl)methyl]amino]tetrachloroplatinum(IV), CHEMBL2146191",13.6 µM
2,"CISPLATIN, CHEMBL11359",5.05 µM
3,"[Bis(aminomethyl)dimethylsilane]tetrachloroplatinum(IV), CHEMBL2146190",4.49 µM
4,"[Bis(aminomethyl)tetramethylenesilane]tetrachloropaltinum(IV), CHEMBL2146189",8.18 µM
5,"mu-(1,7-nanodiamine-N,N')bis-(cis-aminedichloroplatimum (II)), CHEMBL2146215",1.07 µM
6,"[Bis(aminomethyl)tetramethylenesilane]dichloropaltinum(II), CHEMBL2146205",32.9 µM
7,"[Bis(aminomethyl)pentamethylenesilane]dichloropaltinum(II), CHEMBL2146202",1.43 µM
8,"[Bis(aminomethyl)ethylmethylsilane]tetrachloroplatinum(IV), CHEMBL2146192",5.75 µM
9,"[Bis(aminomethyl)diethylsilane]tetrachloroplatinum(IV), CHEMBL2146203",1.5 µM
10,"[Bis(aminomethyl)pentamethylenesilane]tetrachloropaltinum(IV), CHEMBL2146204",3.88 µM
11,"[Bis(aminomethyl)dimethylsilane]dichloroplatinum (II), CHEMBL2146201",35.8 µM

# From ChEMBL document CHEMBL1201862, “PubChem BioAssay data set” (2004)
